In test [1] the test system is Vero E6 infected with SARS-CoV-2. Description: morphology score (similarity to uninfected cells); higher = more like uninfected cells. As to conditions: 24 h.
Test [2] has the same test system. Description: SARS-CoV-2 infection rate relative to infected DMSO; higher = more infection, active = 60 or less. The note with it: 24 h.

Consider `C[C@@H]1CC(=O)NN=C1c1ccc(NN=C(C#N)C#N)cc1` [levosimendan] (10 µM), for which the morphology score in test [1] was -0.109. Moreover, the SARS-CoV-2 infection rate in test [2] was 117% (inactive).
With `O=[N+]([O-])c1cccc2cn[nH]c12` [7-nitroindazole] (10 µM), in test [1], the morphology score is 0.0542. The SARS-CoV-2 infection rate in test [2] was 100% (inactive).
In the same order, the values of `COC(=O)C1=C(C)NC(C)=C(C(=O)OC/C=C/c2ccccc2)C1c1cccc([N+](=O)[O-])c1` (stereo not given) [pranidipine] (10 µM) are -0.0636 and 107% (inactive).
In the case of `NS(=O)(=O)c1cccc2c1c([N+](=O)[O-])cc1nc(O)c(O)nc12` (10 µM), the morphology score in test [1] is -0.0523. The SARS-CoV-2 infection rate in test [2] is 104% (inactive).
Compound `CC(=O)O/N=C1\C(=O)N(Cc2cc(Cl)ccc2Cl)c2ccc(Cl)cc21` (10 µM) displayed a morphology score in test [1] of 0.395. In addition, the SARS-CoV-2 infection rate in test [2] is 76% (inactive).
In the case of `NS(=O)(=O)c1cc2c(cc1Cl)N=CNS2(=O)=O` [chlorothiazide] (10 µM), the morphology score in test [1] was -0.179. For the same compound, the SARS-CoV-2 infection rate in test [2] was 106% (inactive).
In the same order, the values of `COCCCN1CCC(NC(=O)c2cc(Cl)c(N)c3c2OCC3)CC1` [prucalopride] (10 µM) are 0.0302 and 109% (inactive).
For the compound `C[C@H](CCC(=O)NCCS(=O)(=O)O)[C@H]1CC[C@H]2[C@@H]3[C@H](O)C[C@@H]4C[C@H](O)CC[C@]4(C)[C@H]3C[C@H](O)[C@]12C` [taurocholate] (10 µM), the morphology score in test [1] is -0.0884. In test [2], the SARS-CoV-2 infection rate was 116% (inactive).
For the compound `NC(=O)c1cccc(N)c1` [3-amino-benzamide] (10 µM), the morphology score in test [1] was -0.037. In test [2], the SARS-CoV-2 infection rate is 102% (inactive).
In the same order, the values of `CC1(C)[C@H]2CC[C@]1(C)[C@@H](O)[C@H]2O` [cis-exo-camphanediol-2,3] (10 µM) are 0.0601 and 106% (inactive).
